PubChem BioAssay (Tox21)
Results filed as inconclusive are left out. Where a call stands in place of a potency, no number is given. A number with no mark means an inactive call. Activity calls are given as the source filed them. Unless noted, calls follow the shape of the dose curve; as a rule, active = well fitted curve in the direction sought with a large enough effect in the repeat runs; inconclusive = weak or mixed curves; inactive = no such curve, though single readings can be large; an effect the other way counts as inactive or inconclusive.

What was measured:
[1] = qHTS assay to identify small molecule antagonists of the estrogen related receptor (ERR) signaling pathway - cell viability counter screen (AID 1224818);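 also: series mostly up to about 46 µM; viability measured after 17.5 h of compound exposure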
In short: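 Multiplexed counter screen to separate cytotoxic compounds from true ERR modulators. ERR cells received DMSO-dissolved compounds after a 6 h pre-incubation, were exposed 17.5 h at 37 C, then assayed with CellTiter-Fluor fluorescence.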

[2] = qHTS assay to identify small molecule antagonists of the estrogen related receptor signaling pathway with the pleiotropic PPARgamma coactivator (PGC) cell viability counter screen (AID 1224822; also: potency is read from the fitted curve at half-maximal effect; as to viability change, negative = cytotoxic: series mostly up to about 46 µM)
In short: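 Cells: PGC/ERR, 2,000/well, 1536-well format. Pre-incubation 6 h, 37 C/5% CO2. Compound exposure 17.5 h, 37 C. Detection: CellTiter-Fluor, 30 min, fluorescence.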

[3] = qHTS assay to identify small molecule antagonists of the estrogen related receptor (ERR) signaling pathway from Tox21 library - cell viability counter screen (AID 1224834); also: nearly all actives have a fitted effect of over 30% in size
In short: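 Fluorescence from CellTiter-Fluor gives the viability read-out, taken 30 min after reagent addition. Before that, ERR cells seeded 6 h earlier were incubated with compounds for 17.5 h at 37 C.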

[4] = biological target: Luciferin 4-monooxygenase (Photinus pyralis) (UniProt P08659); test: qHTS assay to identify small molecule inhibitors of firefly luciferase (AID 1224835); also: series mostly up to about 120 µM; nearly all actives have a fitted effect of over 25% in size
In short: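 Biochemical qHTS: compounds run as interplate titrations against purified firefly enzyme, with D-luciferin and ATP each at its KM concentration. Light output recorded by CCD imaging.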

[5] = qHTS assay to identify small molecule agonists of the constitutive androstane receptor (CAR) signaling pathway - cell viability counter screen (AID 1224836); also: series mostly up to about 92 µM; nearly all actives have a fitted effect of over 45% in size
In short: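 23 h treatment, 37 C, 5% CO2. Cell line: HepG2 stably expressing hCAR with a CYP2B6-2.2kb construct. Co-treatment: PK11195, 0.75 uM final. Read-out: CellTiter-Fluor fluorescence intensity.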

[6] = qHTS assay to identify small molecule agonists of the estrogen related receptor (ERR) signaling pathway (AID 1224820)
In short: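 ERR reporter cells (NTP line) plated 2,000/well, incubated 6 h at 37 C/5% CO2, then pinned with compounds in DMSO and held 18 h at 37 C. One-Glo added; luminescence read after 30 min at room temperature.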

[7] = qHTS assay to identify small molecule agonists of the estrogen related receptor signaling pathway with the pleiotropic PPARgamma coactivator (PGC) (AID 1224823)
In short: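 PGC/ERR reporter cells were seeded, rested 6 h at 37 C/5% CO2, then exposed to compounds in DMSO by pin transfer for 18 h at 37 C. Luciferase activity was read as luminescence after One-Glo reagent and 30 min at room temperature.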

[8] = qHTS assay to identify small molecule antagonists of the estrogen related receptor (ERR) signaling pathway (AID 1224819;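 also: luminescence from an ERR-driven luciferase reporter measured with One-Glo reagent; series mostly up to about 46 µM; nearly all actives have a fitted effect of over 50% in size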)
In short: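 Seed ERR cells 2,000/well; rest 6 h at 37 C/5% CO2; pin compounds in DMSO; incubate 18 h at 37 C; add One-Glo; wait 30 min at room temperature; measure luminescence.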

[9] = tested on: estrogen-related receptor alpha (ERRalpha) with PGC-1alpha coactivator, human; test: qHTS assay to identify small molecule antagonists of the estrogen related receptor signaling pathway with the pleiotropic PPARgamma coactivator (PGC) (AID 1224821; calls by dose curve;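 also: series mostly up to about 46 µM; lower luminescence signal means antagonism of PGC/ERR signalling; nearly all actives have a fitted effect of over 50% in size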)
In short: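 Cells engineered for PGC/ERR signalling (line from NTP) were plated 6 h at 37 C/5% CO2, then exposed to DMSO-dissolved compound for 18 h at 37 C. Luciferase activity was read by One-Glo luminescence after 30 min at room temperature.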

Chain of Luciferin 4-monooxygenase (Photinus pyralis) (P08659 whole entry, looked up): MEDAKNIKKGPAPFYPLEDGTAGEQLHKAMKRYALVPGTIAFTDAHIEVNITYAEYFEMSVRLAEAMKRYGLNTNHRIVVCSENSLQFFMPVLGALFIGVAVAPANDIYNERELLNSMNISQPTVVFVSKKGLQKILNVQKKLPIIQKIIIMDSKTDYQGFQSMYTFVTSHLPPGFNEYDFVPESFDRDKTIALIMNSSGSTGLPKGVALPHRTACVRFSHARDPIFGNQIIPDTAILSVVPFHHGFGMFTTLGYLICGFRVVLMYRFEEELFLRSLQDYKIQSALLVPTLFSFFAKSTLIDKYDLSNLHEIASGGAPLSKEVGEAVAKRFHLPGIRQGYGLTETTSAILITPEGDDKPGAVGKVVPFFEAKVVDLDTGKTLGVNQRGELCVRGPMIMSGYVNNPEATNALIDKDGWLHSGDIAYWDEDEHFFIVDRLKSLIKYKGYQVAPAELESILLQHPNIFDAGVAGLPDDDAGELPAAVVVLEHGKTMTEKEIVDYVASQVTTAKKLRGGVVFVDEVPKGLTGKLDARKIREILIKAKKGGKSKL

For `C=C[C@H]1CN2CC[C@@H]1C[C@@H]2[C@@H](O)c1ccnc2ccc(OC)cc12`, the Potency [1] was “inactive” and the Potency [2] was “inactive”.
With `CCCCCCCCCCCCCCC[C@H](O)[C@H](N)CO` the Potency [1] was “inactive” and the Potency [2] was “inactive”.
For `NCC(O)c1ccc(O)c(O)c1` (stereo unspecified), the Potency [1] was “inactive” and the Potency [2] was “inactive”.
For `N.N.O=C(O)C1(C(=O)O)CCC1.[Pt+2]`, the Potency [1] was “inactive” and the Potency [2] was “inactive”.
With `Nc1ncnc2c1ncn2[C@@H]1O[C@H](CO)C(O)[C@H]1O` (stereo partly specified) the Potency [1] was “inactive” and the Potency [2] was “inactive”.
With `Cn1c(=O)[nH]c2ncn(C)c2c1=O` the Potency [1] was “inactive”, the Potency [3] was “inactive” and the Potency [4] was “inactive”. For the same molecule, the Potency [5] was “inactive”.
In the case of `CC(C)NC[C@H](O)COc1cccc2ccccc12`, the Potency [1] is reported as “inactive” and the Potency [2] is reported as “inactive”.
In the case of `COc1cc2ncnc(Nc3cccc(Cl)c3)c2cc1OC`, the Potency [1] is reported as “inactive”, the Potency [2] is reported as “inactive” and the viability change, negative = cytotoxic [3] is reported as -12.2% [at 19 µM]. For the same molecule, the activity change, negative = inhibition [4] was -1.79% [at 23.6 µM] and the viability change, negative = cytotoxic [5] was -10.2% [at 19 µM].
In the case of `Clc1ccc(N2CCN(Cc3cc4ccccn4n3)CC2)cc1`, the Potency [1] is reported as “inactive”, the Potency [6] is reported as “inactive” and the Potency [7] is reported as “inactive”.
With `CC1CC2C3CCC4=CC(=O)C=C[C@]4(C)[C@@]3(F)[C@@H](O)C[C@]2(C)[C@@]1(O)C(=O)CO` (stereo partly specified) the Potency [1] was “inactive” and the Potency [2] was “inactive”.
With `C=C[C@H]1CN2CC[C@@H]1C[C@H]2[C@H](O)c1ccnc2ccc(OC)cc12` the Potency [1] was “inactive” and the Potency [2] was “inactive”.
For `COC(=O)c1c(C)[nH]c(C)c1C(=O)c1ccccc1Cc1ccccc1`, the Potency [1] was “inactive”, the Potency [6] was “inactive” and the Potency [2] was “inactive”. The Potency [7] was “inactive”.
With `CSC(=N)N` the Potency [1] was “inactive” and the Potency [2] was “inactive”.
In the case of `CN1C2CCC1CC(OC(=O)c1c[nH]c3ccccc13)C2` (stereo unspecified), the Potency [1] is reported as “inactive” and the Potency [2] is reported as “inactive”.
With `CC(C)NC[C@H](O)COc1cccc2[nH]ccc12` the Potency [1] was “inactive” and the Potency [2] was “inactive”.
For `Cc1ccc(S(=O)(=O)N[C@@H](Cc2ccccc2)C(=O)CCl)cc1`, the Potency [8] was “inactive”, the Potency [6] was “inactive” and the Potency [2] was 26.6 µM (active). The Potency [7] was “inactive”.
In the case of `Nc1ccc2c3c(cccc13)C(=O)NC2=O`, the Potency [8] is reported as “inactive”, the Potency [6] is reported as “inactive” and the Potency [9] is reported as “inactive”. The Potency [7] was “inactive”.
